# Experimental data taken from PubChem BioAssay (EPA / NIEHS).
# Values joined by “and” are separate entries in the source; they are usually repeats but may differ in a detail not shown here. Equal entries are not always repeated. Some structures have more than one record in an assay (separate samples or runs), and their calls can disagree. Active and inactive are the calls of the source. How the source made its calls: active means hit-call score of the fitted dose curve at least 0.9, where 1 is the maximum; inactive means score below 0.9.
# Read-out: CD69, CD69 (gene 969)
# Experiment: BSK_SAg_CD69: BioMAP Diversity Plus: SAg Assay for CD69 Biomarker Activity (AID 2283089)
# Details: primary human HUVEC with PBMC; actives raise or lower the signal
# Description: BSK_SAg is a cell-based, multiplexed-readout assay that uses umbilical vein endothelium and peripheral blood mononuclear cells, a human vascular primary cell co-culture, with measurements taken at 24 hours after chemical dosing in a 96-well plate.BSK_SAg_CD69 is one of 10 assay component(s) measured or calculated from the BSK_SAg assay. It is designed to make measurements of enzyme-linked immunosorbent assay, a form of binding reporter, as detected with fluorescence intensity signals by Enzyme-linked immunosorbent assay technology.Data from the assay component BSK_SAg_CD69 was analyzed into 1 assay endpoint. This assay endpoint, BSK_SAg_CD69, was analyzed with bidirectional fitting relative to DMSO as the negative control and baseline of activity. Using a type of binding reporter, gain or loss-of-signal activity can be used to understand changes in the signaling as they relate to the gene CD69. Furthermore, this assay endpoint can be referred to as a primary readout, because this assay has produced multiple assay endpoints where this one serves a signaling function. To generalize the intended target to other relatable targets, this assay endpoint is annotated to the cytokine intended target family, where the subfamily is inflammatory factor.
# The levels of cell surface (or secreted, indicated by the prefix "s") biomarker endpoints were measured by ELISA. Overt cytotoxicity to cells in confluent adherent cultures (all systems other than the BT system) was assessed by measuring total protein levels using sulforhodamine B (SRB) staining in parallel cultures at the time of biomarker measurements, indicated as SRB endpoints. For proliferation assays for adherent cell types, individual cell types are cultured at sub-confluence and relative cell numbers quantified by SRB staining at time points optimized for each system (48 h: 3C and CASM3C systems; 72 h: BT and HDF3CGF systems; 96 h: SAg system). SRB was performed by staining cells with 0.1% SRB after fixation with 10% TCA and reading wells at 560 nm.Viability and proliferation of PBMC (T cells) was quantified by Alamar Blue reduction for the SAg and BT systems. For PBMC viability (referred to as PBMC Cytotoxicity within the assay endpoint names), cells were plated (75,000/well in a 96-well plate) and then chemical samples added for 1 h before addition of activators, SEB and TSST-1 (20 ng/mL final concentration each). Cells were incubated for 90 h. Then, Alamar Blue (20 uL/well) (Invitrogen, Cat DAL1100) was added for 6 h, and the plates were read with a fluorescence microplate reader at 546/580 nm (excitation/emission). For PBMC proliferation, cells were plated and activated as above but incubated for only 16 h prior to addition of Alamar Blue. Plates were read after 6 h.
Structure (SMILES),outcome,AC50
O=S(=O)(O)CCC(F)(F)C(F)(F)C(F)(F)C(F)(F)C(F)(F)C(F)(F)C(F)(F)C(F)(F)F,inactive,
NC(=O)C(F)(F)C(F)(F)C(F)(F)C(F)(F)C(F)(F)C(F)(F)C(F)(F)F,inactive,
COC(F)(C(F)F)C(F)(F)F (stereo not given),inactive,
FC(F)(F)C(F)(F)C(F)(F)C(F)(F)C(F)(F)C(F)(F)C(F)(F)CCI,inactive,
CC(C)CCCC(C)CCO (stereo not given),inactive,
O=C(O)CCC(F)(F)C(F)(F)C(F)(F)C(F)(F)C(F)(F)C(F)(F)C(F)(F)F,inactive,
CCOC(C=C(C)CCC=C(C)C)OCC,inactive,
O=C(O)C(F)(F)C(F)(F)C(F)(F)OC(F)(F)F,inactive,
O=C(Cl)C(F)(F)C(F)(F)C(F)(F)C(F)(F)C(F)(F)C(F)(F)F,inactive,
OCC(O)CC(F)(F)C(F)(F)C(F)(F)C(F)(F)F (stereo not given),inactive,
Brc1nc2ccccc2s1,inactive,
C=CC(=O)OCC(F)(F)C(F)(F)C(F)(F)COC(=O)C=C,,8.7 µM (active) and 8.29 µM (active)
Cc1cnccn1,inactive,
OCC(F)(F)C(F)(F)C(F)(F)C(F)(F)C(F)(F)C(F)(F)C(F)(F)C(F)(F)CO,inactive,5.61 µM (active)
O=C(O)C(F)(F)C(F)(F)C(F)(F)OC(F)(C(F)(F)F)C(F)(F)F,inactive,
Cc1ccc(O)c(-n2nc3ccccc3n2)c1,inactive,
NC(O)(C(F)(F)F)C(F)(F)F,inactive,
CCN=C1C=CC(=C(c2ccc(N(CC)CC)cc2)c2ccc(N(CC)CC)cc2)c2ccccc21,,1.34 µM (active) and 765 nM (active)
NCC(F)(F)C(F)(F)C(F)(F)C(F)(F)C(F)(F)C(F)(F)F,inactive,

Structure (SMILES),outcome,AC50
NC(=O)C(F)(F)C(F)(F)C(F)(F)F,inactive,
OC(O)C(F)(F)C(F)(F)F,inactive,
O=C=Nc1cccc2c(N=C=O)cccc12,inactive,
O=C(O)C(F)(F)C(F)(F)C(F)(F)C(F)(F)C(F)(F)C(F)(F)C(F)F,inactive,
CC1=CC2C3C=CC(C3)C2C1C (stereo not given),inactive,
OCC(F)(F)C(F)(F)C(F)(F)CO,inactive,
Cc1ccc(S(=O)(=O)C(I)I)cc1,,3.25 µM (active)
O=C(F)C1(F)C(F)(F)C(F)(F)C(F)(F)C(F)(F)C1(F)F,inactive,
O=S(=O)(Cl)C(F)(F)C(F)(F)C(F)(F)C(F)(F)C(F)(F)C(F)(F)C(F)(F)C(F)(F)F,inactive,15 µM (active)
NCC(F)(F)C(F)(F)C(F)(F)C(F)(F)C(F)(F)C(F)(F)C(F)(F)C(F)(F)F,inactive,
O=S(=O)(O)CCC(F)(F)C(F)(F)C(F)(F)C(F)(F)F,inactive,
NS(=O)(=O)C(F)(F)C(F)(F)C(F)(F)C(F)(F)C(F)(F)C(F)(F)F,,28.6 µM (active) and 32.5 µM (active)
O=C1c2c(O)ccc(Nc3ccc(CCO)cc3)c2C(=O)c2c([N+](=O)[O-])ccc(O)c21,,14.2 µM (active)
O=C=NCc1cccc(CN=C=O)c1,inactive,
O=S(=O)(OCC(F)(F)F)C(F)(F)C(F)(F)C(F)(F)C(F)(F)F,inactive,
OCCCC(F)(F)C(F)(F)C(F)(F)C(F)(F)C(F)(F)C(F)(F)C(F)(F)C(F)(F)F,,45.5 µM (active) and 46.7 µM (active)
Cc1cc(C)c(O)c(C(C)(C)C)c1,,31.5 µM (active)
O=C(Cl)C(F)(F)C(F)(F)C(F)(F)C(F)(F)C(F)(F)C(F)(F)C(F)(F)F,inactive,
CN(C(=O)C(F)(F)C(F)(F)C(F)(F)F)[Si](C)(C)C,inactive,
